Read-outs that look alike come from different tables or passages of the source.
Columns and labels:
AAK1 = conditions: n = 1
ABL1-nonphosphorylated = conditions: n = 1
ABL1-phosphorylated = conditions: n = 1
ABL2 = conditions: concentration: 1 μM, replicates: in singlicate; n = 1
ACVR1B = conditions: concentration: 1 μM, replicates: in singlicate; n = 1
ACVR1 = conditions: concentration: 1 μM, replicates: in singlicate; n = 1
ACVR2A = conditions: concentration: 1 μM, replicates: in singlicate; n = 1
ACVR2B = conditions: concentration: 1 μM, replicates: in singlicate; n = 1
ACVRL1 = conditions: concentration: 1 μM, replicates: in singlicate; n = 1
ADCK3 = test system: T1, ADCK3; conditions: concentration: 1 μM, replicates: in singlicate; n = 1
T1 construct: gene CABC1

[1] = concentration: 1 μM, replicates: in singlicate
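Further: KINOMEscan kinase panel screen.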

| SMILES | %Inh (AAK1; [1]) [%] | %Inh (ABL1-nonphosphorylated; [1]) [%] | %Inh (ABL1-phosphorylated; [1]) [%] | %Inh (ABL2) [%] | %Inh (ACVR1B) [%] | %Inh (ACVR1) [%] | %Inh (ACVR2A) [%] | %Inh (ACVR2B) [%] | %Inh (ACVRL1) [%] | %Inh (ADCK3) [%] | %Inh (AAK1; 1 µM) [%] | %Inh (ABL1-nonphosphorylated; 1 µM) [%] | %Inh (ABL1-phosphorylated; 1 µM) [%] |
| --- | --- | --- | --- | --- | --- | --- | --- | --- | --- | --- | --- | --- | --- |
| COc1cccc(C2=C(Nc3ccc(Cl)c(C(=O)O)c3)C(=O)NC2=O)c1 [SB-390769] | 9 | 11 | 100 | 16 | 0 | 15 | 100 | 5 | 0 | 0 | – | – | – |
| CN(C)S(=O)(=O)c1cc(-c2ccc3nccc(-c4cccc(S(N)(=O)=O)c4)c3c2)cnc1N [GSK1669921] | 26 | 0 | 0 | 17 | 0 | 88 | 0 | 0 | 0 | 16 | – | – | – |
| Cc1ccc(C(=O)Nc2ccc(Nc3ccnc4cc(-c5nccs5)ccc34)cc2O)cc1.Cl [GW494702] | 4 | 57 | 12 | 12 | 0 | 18 | 0 | 19 | 0 | 1 | – | – | – |
| COc1ccc(Nc2nccc(NCCNC(=O)c3cc4ccccc4s3)n2)cc1 [GSK1379896] | 7 | 0 | 0 | 9 | 0 | 0 | 0 | 0 | 0 | 10 | – | – | – |
| Cc1occc1-c1ncc(OC[C@@H](N)Cc2c[nH]c3ccccc23)cc1-c1ccc2[nH]nc(C)c2c1.O=C(O)C(F)(F)F [GSK682037] | 61 | 13 | 33 | 47 | 8 | 0 | 0 | 0 | 0 | 25 | – | – | – |
| COc1ccc(Nc2nccc(N3CCC(NC(=O)Nc4cccc(OC)c4)C3)n2)cc1 (centres unmarked) [GSK1379742] | 4 | 0 | 0 | 12 | 0 | 7 | 0 | 0 | 0 | 1 | – | – | – |
| O=C(Nc1n[nH]c2nc(-c3ccc(O)cc3)ccc12)C1CC1 [SB-710363] | 38 | 88 | 74 | 0 | 0 | 74 | 55 | 50 | 1 | 0 | – | – | – |
| CCS(=O)(=O)c1ccc(OC)c(Nc2nccc(-c3c(-c4cccc(NC(=O)c5c(F)cccc5F)c4)nn4ncccc34)n2)c1 [GSK326180] | 22 | 4 | 10 | 10 | 0 | 10 | 0 | 0 | 0 | 0 | – | – | – |
| COc1cc(Nc2nccc(-c3c(-c4cccc(NC(=O)c5c(F)cccc5F)c4)nn4ccccc34)n2)cc(OC)c1OC [GSK323521] | 44 | 52 | 0 | 33 | 19 | 0 | 7 | 15 | 25 | 10 | – | – | – |
| CC(C)(C)c1ccc2nccc(Nc3cccc(O)c3)c2c1 [GW856795] | 0 | 86 | 85 | 33 | 0 | 8 | 26 | 63 | 0 | 0 | – | – | – |
| COc1cc(Nc2nccc(N3CCC(NC(=O)c4cc5ccccc5s4)C3)n2)cc(OC)c1OC (centres unmarked) [GSK1379760] | 58 | 0 | 0 | 7 | 0 | 28 | 16 | 11 | 0 | 0 | – | – | – |
| O=C(Nc1cccc(-c2nn3ccccc3c2-c2ccnc(Nc3cccc(C(F)(F)F)c3)n2)c1)c1c(F)cccc1F [GSK292658] | 0 | 11 | 0 | 21 | 0 | 0 | 0 | 0 | 0 | 0 | – | – | – |
| O=C(Nc1cccc(Oc2ccc3nc(NC(=O)C4CC4)cn3n2)c1)c1ccccc1C(F)(F)F | 45 | 100 | 90 | 79 | 0 | 0 | 16 | 34 | 0 | 3 | – | – | – |
| COC(=O)Nc1nc2ccc(Oc3ccc(NC(=O)Nc4cc(C(F)(F)F)ccc4F)cc3)cc2n1C.Cl [GW692089] | 0 | 98.4 | 49 | 84 | 0 | 0 | 0 | 0 | 0 | 0 | – | – | – |
| O=c1[nH]cc(-c2ccc(N3CCOCC3)cc2)c2sc(-c3cn[nH]c3)cc12 [GSK2276055] | 23 | 0 | 0 | 0 | 0 | 0 | 2 | 0 | 0 | 0 | – | – | – |
| CNC(=O)c1ccccc1Nc1nc(Nc2ccc(N3CCOCC3)cc2)ncc1Cl.Cl [GSK1576028] | – | – | – | 95.6 | 85 | 95 | 18 | 43 | 42 | 35 | 89 | 98.8 | 99.6 |

| SMILES | %Inh (AAK1; [1]) [%] | %Inh (ABL1-nonphosphorylated; [1]) [%] | %Inh (ABL1-phosphorylated; [1]) [%] | %Inh (ABL2) [%] | %Inh (ACVR1B) [%] | %Inh (ACVR1) [%] | %Inh (ACVR2A) [%] | %Inh (ACVR2B) [%] | %Inh (ACVRL1) [%] | %Inh (ADCK3) [%] | %Inh (AAK1; 1 µM) [%] | %Inh (ABL1-nonphosphorylated; 1 µM) [%] | %Inh (ABL1-phosphorylated; 1 µM) [%] |
| --- | --- | --- | --- | --- | --- | --- | --- | --- | --- | --- | --- | --- | --- |
| COc1cc2c(cc1OCCN1CCNCC1)ncc1c3ccc(C#N)cc3[nH]c21 | 96.2 | 68 | 55 | 8 | 0 | 0 | 0 | 0 | 0 | 13 | – | – | – |
| Nc1ncc(-c2cccnc2)c2scc(-c3ccc4c(c3)CCN4C(=O)Cc3ccccc3)c12 [GSK683281] | 24 | 94.1 | 54 | 62 | 0 | 0 | 0 | 0 | 3 | 5 | – | – | – |
| Cc1ccc(S(=O)(=O)Nc2ccc(Nc3nccc(Nc4cccc5[nH]ncc45)n3)cc2)cc1 [GSK581271] | 27 | 11 | 31 | 64 | 8 | 32 | 0 | 57 | 30 | 41 | – | – | – |
| CN(c1ccc(NC(=O)Nc2cc(C(F)(F)F)ccc2F)cc1)c1ccnc(Nc2ccc(S(N)(=O)=O)cc2)n1 [GW809893] | 9 | 98.1 | 75 | 98.5 | 1 | 0 | 0 | 14 | 4 | 0 | – | – | – |
| Clc1ccc(-c2nn3ncccc3c2-c2ccnc(Nc3ccc4c(c3)OCCO4)n2)cc1 [GW829116] | 0 | 61 | 7 | 0 | 28 | 0 | 14 | 54 | 4 | 16 | – | – | – |
| O=C(O)C(F)(F)F.O=C(O)C(F)(F)F.O=c1[nH]ccc2nc(N[C@@H]3CCCNC3)nc(Nc3ccc(S(=O)(=O)N4CCOCC4)cc3)c12 [GSK2177277] | 91.6 | 47 | 84 | 46 | 2 | 91.1 | 29 | 53 | 9 | 0 | – | – | – |
| Cn1cc(-c2ccc3c(c2)CCN3C(=O)Cc2cccc(F)c2)c2c(N)ncnc21 [GSK2603358] | 18 | 58 | 41 | 35 | 0 | 0 | 0 | 69 | 0 | 2 | – | – | – |
| CC(=O)N1CCN(c2ccc(Nc3nccc(-c4sc(C(C)C)nc4-c4cccc(NS(=O)(=O)c5cccc(Cl)c5)c4)n3)cn2)CC1 [GSK1660437] | 0 | 95.8 | 35 | 83 | 70 | 61 | 29 | 72 | 44 | 73 | – | – | – |
| COCCOCCOc1cc2ncc3c4ccc(C#N)cc4[nH]c3c2cc1OC | 92.1 | 70 | 53 | 2 | 0 | 0 | 6 | 0 | 0 | 29 | – | – | – |
| CN1CCN(CCCNc2nccc(-c3c(-c4ccc(F)cc4)nn4cc(C(F)(F)F)ccc34)n2)CC1 [GW621581] | 1 | 0 | 0 | 9 | 83 | 40 | 0 | 0 | 26 | 70 | – | – | – |
| O=C(Nc1ccccc1F)NC1CCN(c2ccnc(Nc3ccc(F)cc3)n2)CC1 [GSK1379800] | 17 | 0 | 0 | 12 | 0 | 6 | 0 | 0 | 0 | 1 | – | – | – |
| Cc1cccc(NC(=O)Nc2ccc(Oc3ncnc4ccn(C)c34)cc2)c1 | 0 | 33 | 23 | 0 | 0 | 4 | 2 | 0 | 0 | 0 | – | – | – |
| C[C@@H](Oc1cc(-n2cnc3cc(-c4ccnc(NCCS(C)(=O)=O)c4)ccc32)sc1C(N)=O)c1ccccc1Cl [GSK907232] | 73 | 0 | 0 | 30 | 0 | 10 | 0 | 3 | 0 | 25 | – | – | – |
| COc1ccc(-c2coc3ccc(-c4nnc(SCc5ccc(OC)c(C(F)(F)F)c5)o4)cc23)cc1 | 2 | 13 | 0 | 24 | 7 | 28 | 0 | 0 | 26 | 21 | – | – | – |
| CCn1c(-c2nonc2N)nc2c(C#CC(C)(C)O)ncc(OCCCCN)c21.O=C(O)C(F)(F)F.O=C(O)C(F)(F)F [GSK507274] | 41 | 0 | 4 | 11 | 0 | 3 | 7 | 0 | 0 | 26 | – | – | – |
| Nc1ncc(-c2ccc3nccc(-c4ccncc4)c3c2)cc1S(=O)(=O)N1CCOCC1 [GSK1627798] | 18 | 0 | 0 | 13 | 0 | 0 | 0 | 0 | 0 | 49 | – | – | – |

Reference: paper PMC5540273 (PLoS ONE, 2017)
